In the library only some 19% were active in any assay of this set; here they are far more common.
TDP1 inh = TDP1 (human) enzyme inhibition; recombinant TDP1, AlphaScreen DNA substrate cleavage; hit rate 0.28% among 350,000; AID 485290; Potency, µM (titrated, usually from 130 µM), without a hit: at the highest dose activity change, negative = inhibition, hits mostly inhibitors; also: potency is read from the fitted curve at half-maximal effect; nearly all actives have a fitted effect of over 40% in size
Target sequence (Q9NUW8 whole entry, looked up): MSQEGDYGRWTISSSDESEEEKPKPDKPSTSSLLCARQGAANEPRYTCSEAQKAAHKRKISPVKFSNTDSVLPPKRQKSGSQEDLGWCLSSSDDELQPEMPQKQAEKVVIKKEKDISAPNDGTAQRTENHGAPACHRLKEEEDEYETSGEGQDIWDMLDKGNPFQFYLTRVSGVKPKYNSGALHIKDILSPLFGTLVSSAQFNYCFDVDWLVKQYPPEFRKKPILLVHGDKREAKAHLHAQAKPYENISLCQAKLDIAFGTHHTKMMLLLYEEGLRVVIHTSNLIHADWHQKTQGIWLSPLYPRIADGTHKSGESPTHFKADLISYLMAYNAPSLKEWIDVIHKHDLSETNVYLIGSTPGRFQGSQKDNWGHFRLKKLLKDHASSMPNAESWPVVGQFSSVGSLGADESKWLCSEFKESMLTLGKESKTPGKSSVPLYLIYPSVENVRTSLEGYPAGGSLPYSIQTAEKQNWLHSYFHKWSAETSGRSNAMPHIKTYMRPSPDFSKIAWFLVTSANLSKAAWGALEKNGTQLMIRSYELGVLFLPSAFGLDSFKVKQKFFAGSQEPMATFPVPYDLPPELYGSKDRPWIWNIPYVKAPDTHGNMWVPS
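Enzyme-compound mixtures sat 15 min at room temperature, followed by a 5 min reaction with 15 nM final substrate and 10 min with AlphaScreen beads. Recombinant human Tdp1 was used at 1 nM final.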
Giardia kill = kills Giardia lamblia. Giardia lamblia trophozoite viability. activity change, % at 7.66 µM, hits read low. hit rate 0.15% among 340,000; in the data active = activity change below about -80%; inconclusive = between about -30% and that limit;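 also: parasites exposed to compound for two days anaerobically before the ATP read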
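Giardia lamblia trophozoites (100 cells/well) were incubated with compounds for 48 h at 37 deg C under anaerobic conditions. Viability was read as ATP content by one-step luminescence after 15-30 min at room temperature.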
ELG1 repair inh = inhibitors of ELG1-dependent DNA repair in HEK293T cells; HEK293T ELG1-luciferase reporter, luminescence, 16 h; DNA damage induced by 5-fluorouridine; Potency, µM (series often up to 46.1 µM), for the others: at the top dose activity change, negative = inhibition, most hits filed as inhibitors; hit rate 2.3% among 330,000; AID 504467; also: potency is read from the fitted curve at half-maximal effect; nearly all actives have a fitted effect of over 55% in size
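Luminescence from the luciferase reporter, measured 30 min after ONE-Glo reagent at room temperature, was the read-out. Beforehand, 2,000 cells per well were exposed for 16 hr at 37 °C to 5-fluorouridine together with compound or vehicle.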
DT40 TDP1 no CPT = qHTS for Inhibitors of human tyrosyl-DNA phosphodiesterase 1 (TDP1): qHTS in cells in absence of CPT. DT40 Tdp1-/- hTDP1 cells, no CPT, ATP luminescence, 48 h. Potency, µM (top dose mostly 46.2 µM), inactives show at the highest dose activity change, negative = growth inhibition, actives largely listed as inhibitors. hit rate 15% among 420,000; also: potency is read from the fitted curve at half-maximal effect; nearly all actives have a fitted effect of over 55% in size
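Chicken DT40 Tdp1-/- cells stably complemented with human TDP1 were seeded at 400 cells/well with DMSO in place of 20 nM camptothecin. After compound pinning, cells grew at least 48 hr at 37 °C; viability read by CellTiter-Glo luminescence.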
IL1B secr inh = inflammasome signaling inhibition, IL-1 beta readout. THP-1 LPS/ATP IL-1B secretion, AlphaLISA, 16 h; stronger effect = lower value. activity change, % at 57.5 µM. hit rate 4.7% among 360,000. AID 743279; in the data active = activity change below about -50%; inconclusive = mostly about -30% to -49%
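Secreted IL-1B measured by AlphaLISA bead assay after 16 h compound exposure of THP-1 cells; compounds (final up to 57.5 uM) added 1 h before LPS (250 ng/mL) and ATP (1.25 mM) stimulation; lower signal means less secretion.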
DT40 TDP1 CPT = growth inhibition of DT40 Tdp1-/-;hTDP1 cells with camptothecin (screen for TDP1 inhibitors) | Potency, µM (series often up to 46.2 µM), without a hit: top-dose activity change, negative = growth inhibition, usual class: inhibitors | hit rate 12% among 420,000 | chicken DT40 Tdp1-/-;hTDP1 cells + 20 nM CPT, ATP luminescence, 48 h; also: potency is read from the fitted curve at half-maximal effect; nearly all actives have a fitted effect of over 55% in size
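Chicken DT40 Tdp1-/- cells stably complemented with human TDP1 were seeded at 400 cells/well in medium containing 20 nM camptothecin, exposed to pin-transferred compounds, and grown at 37 °C for at least 48 hr. Viability was read as ATP luminescence.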
Starred values were filed as active, the others as inactive; i = inactive; ? = inconclusive; . = not tested or not shown; [ ] = remark or other dose. Unless noted, calls follow the shape of the dose curve; as a rule, active = well fitted curve in the direction sought with a large enough effect; inconclusive = small, poorly fitted or top-dose-only effect, or another doubt; inactive = no such curve, though single readings can be large; an effect the other way counts as inactive or inconclusive. % is scaled to controls: 0 for no effect and ±100 for the full control effect.

SMILES	TDP1 inh	Giardia kill	ELG1 repair inh	DT40 TDP1 no CPT	IL1B secr inh	DT40 TDP1 CPT
CCCCCCCC[N+](C)(C)CCCCCCCC	.	.	.	1.5µM*	.	1.7µM*
Cc1cc(N2CCN(c3ccc(F)cc3)CC2)n2cnnc2n1	5%	.	.	?	.	?
CCCc1nc2cc(C)c(Br)c(C)n2c1Cc1ccccc1OC	.	.	.	15µM*	20	26µM*
CC(CC(O)C1OC1(C)C)C1CCC2(C)C3=CCC4C(C)(C)C(=O)CCC4(C)C3CC[C@@]12C (some centres undefined)	10%[56.1 µM]	.	.	7.3µM*	.	5.2µM*
CCN(CC(=O)Nc1ccc(NC(C)=O)cc1)C(=O)/C=C/c1ccc(S(=O)(=O)N2CCCCCC2)cc1	2%	-11	-3%	?	-5	?
CC(C)n1nnnc1C1c2ccccc2C(=O)N1Cc1ccc(F)cc1 (centres undefined)	.	.	.	?	2	-10%
Cc1ccccc1C(=O)N1CCC(C(=O)Nc2ccc(C(C)C)cc2)CC1	3%	-28	12%	5.2µM*	42	7.3µM*
CCC(C(=O)NCCC1=CCCCC1)c1ccccc1 (centres undefined)	-4%	12	1%	15µM*	-1	?
O=S(=O)(c1ccc(F)cc1F)N1CCCN(c2ccc(C(F)(F)F)cn2)CC1	-4%	9	?	?	23	?
O=C(Nc1c(C(=O)Nc2ccc(F)cc2)oc2ccccc12)c1ccccc1F	-1%	.	.	21µM*	.	?
Cc1ccc(-c2nc3cnccn3c2Nc2ccccc2)o1	5%	-19	25%	21µM*	36	21µM*
CC(=O)c1cccc(NC(=O)c2nc(-c3ccccc3)n(-c3ccccc3)n2)c1	6%	.	.	10µM*	.	21µM*
O=S(=O)(Nc1ccccn1)c1cc(Cl)ccc1Cl	.	-6	0%	17%	0	1%
CCCN(CC(=O)Nc1ccccc1C)C(=O)c1cnc(C)cn1	.	6	.	4%	12	12%
Cc1cccc(CN2CCc3c(OCC(=O)NCc4ccco4)cccc3C2=O)c1	-5%	1	?	?	-2	?
CCN1C(=NCc2ccc(OC)cc2)N[C@@H](c2ccccc2)C(C(=O)OC)=C1C	.	-12	-3%	?	-24	?
Cc1ccc(NC(=O)c2cccs2)cc1NC(=O)c1cccnc1	6%	-6	-26%	-17%	2	-17%
Cc1ccc(NC2=NC(c3ccccc3)n3c(nc(C)cc3=O)N2)c(C)c1 (centres undefined)	-1%	13	1%	-7%	-74*	-14%
CCOc1ccc(S(=O)(=O)Nc2ccc3oc(C)c(C(=O)OCCOC)c3c2)cc1	4%	.	.	1.5µM*	.	1.8µM*
CC(C)N(C(=O)Cn1cc(S(=O)(=O)Cc2ccc(C(F)(F)F)cc2)c2ccccc21)C(C)C	3%	.	.	?	.	?
COc1ccccc1NC(=O)C(C)N1C(=O)C2CCCCC2C1=O (centres undefined)	1%	7	16%	23%	10	-8%
CN(C)c1ccc(/C=[N+]2\C(=O)CC(=O)NC2=O)cc1	.	.	.	1%	.	7%
COCCNC(=O)CCCn1c(SCC(=O)c2ccc(F)cc2)nc2c(sc3ccccc32)c1=O	6%	.	.	-15%	.	-13%
COc1ccc(-n2nc(C(=O)N3CCCC(C)C3)c3c4ccccc4n(C)c3c2=O)cc1 (centres undefined)	2%	.	.	?	.	26µM*
CCCc1c(C(=O)N2CCN(c3ccccc3OC)CC2)cnn1-c1ccccc1	3%	-8	16µM*	18µM*	-2	?
SMILES	TDP1 inh	Giardia kill	ELG1 repair inh	DT40 TDP1 no CPT	IL1B secr inh	DT40 TDP1 CPT
CCc1ccc(NCc2cc3c(C)nn(-c4ccccc4)c3[nH]c2=O)cc1	9%	-14	?	13µM*	19	21µM*
Cc1noc(C)c1COc1ccccc1C(=O)N1CCN(S(=O)(=O)c2ccccc2F)CC1	.	5	?	-16%	3	?
COc1ccc(CN2CCN(C(=O)c3c(-c4ccccc4)noc3C)CC2)cc1F	0%	-9	?	23µM*	21	?
Cc1ccc(CN(C(=O)c2ccccc2Br)C2CCS(=O)(=O)C2)o1 (centres undefined)	7%	.	.	?	.	?
O=C(COC(=O)COc1ccc(Cl)cc1)Nc1ccc2c(c1)OCCO2	2%	-19	?	15%	14	-19%
Cc1nc(Nc2ccncc2)c2oc3ccccc3c2n1	4%	1	16µM*	12µM*	-93*	10µM*
COc1cc(NC(=O)[C@H]2O[C@@H](n3cnc4c(N)ncnc43)[C@H](O)[C@@H]2O)cc(OC)c1OC	.	.	.	20%	-25	0%
Cc1ccc(S(=O)(=O)N2CCOCC2)cc1NC(=O)COC(=O)COc1cccc2c1OC(C)(C)C2	.	6	19%	0%	-3	34%
CC(=O)Nc1ccc(NS(=O)(=O)c2cc(-c3n[nH]c(=O)c4ccccc34)ccc2C)cc1	.	-5	-9%	-9%	-9	0%
CCOC(=O)CCCCCC(=O)Nc1ccc2c(c1)CC(=O)N([C@@H](C)CO)C[C@H](C)[C@@H](CN(C)C(=O)Nc1ccc3c(c1)OCO3)O2	5%	6	24%	-1%	6	14%
Cc1ccc(CN2CC(C(=O)NC3CCCC(C)C3C)CC2=O)cc1 (centres undefined)	1%	2	0%	?	-17	18µM*
COC(=O)[C@H](Cc1ccccc1)N(C)S(=O)(=O)c1cccc(S(=O)(=O)N(C)[C@@H](Cc2ccccc2)C(=O)OC)c1	.	-4	?	?	6	15µM*
CCNC(=O)c1ccccc1-c1nc(-c2ccccc2Cl)no1	7%	-11	-1%	18µM*	15	?
CCC(CO)Oc1cc(NCc2ccccc2C(F)(F)F)c2ncn(C(C)C)c2c1 (centres undefined)	10%	-19	23µM*	16µM*	82	23µM*
O=C(COC(=O)c1cc(Br)ccc1O)Nc1cccnc1Cl	-12%	-12	-1%	1%	1	-4%
CN1CCN(CC(=O)Nc2nc(-c3ccccc3)cs2)CC1	5%	12	?	0%	16	-7%
O=C(NCc1ccco1)c1ccc2c(c1)N(Cc1ccc(Cl)cc1)C(=O)c1ccccc1S2(=O)=O	1%	.	.	18µM*	.	?
CCNc1ncc2nc(-c3cn(C)c4ccccc34)c(=O)n(Cc3cccc(OC)c3)c2n1	.	.	.	-2%	.	10%
